From PubChem BioAssay (Tox21)
Calls of active or inactive are those of the source. Unless noted, calls follow the shape of the dose curve; as a rule, active = well fitted curve in the direction sought with a large enough effect in the repeat runs; inconclusive = weak or mixed curves; inactive = no such curve, though single readings can be large; an effect the other way counts as inactive or inconclusive.

Tests used:
[1] = tested on: thyroid hormone receptor (rat, GH3 cells); assay: qHTS assay to identify small molecule agonists of the thyroid receptor (TR) signaling pathway (AID 743066; calls by dose curve)
[2] = qHTS assay to identify small molecule antagonists of the estrogen receptor alpha (ER-alpha) signaling pathway - cell viability counter screen (AID 743074; calls by dose curve;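 also: HEK293 cells carrying ER-alpha-UAS-bla reporter stimulated with 17beta-estradiol; nearly all actives have a fitted effect of over 45% in size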)
[3] = qHTS assay to identify small molecule antagonists of the estrogen receptor alpha (ER-alpha) signaling pathway using the BG1 cell line - cell viability counter screen (AID 743081);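 also: compound given together with 17beta-estradiol as the ER stimulus; nearly all actives have a fitted effect of over 45% in size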
[4] = target: Aromatase (Homo sapiens) (UniProt P11511); assay: qHTS assay to identify aromatase inhibitors (AID 743083); also: nearly all actives have a fitted effect of over 55% in size; also: potency is read from the fitted curve at half-maximal effect
[5] = qHTS assay to identify aromatase inhibitors - cell viability counter screen (AID 743084);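 also: cells stimulated with testosterone during compound exposure; nearly all actives have a fitted effect of over 55% in size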; also: potency is read from the fitted curve at half-maximal effect
[6] = target: Estrogen receptor (Homo sapiens) (UniProt P03372); assay: qHTS assay to identify small molecule antagonists of the estrogen receptor alpha (ER-alpha) signaling pathway (AID 743069; active = well fitted curve in the direction sought with a large enough effect in the signal ratio in the repeat runs, not every such curve was filed as active; inconclusive = weak or mixed curves, or effect the other way; inactive = no such curve, though single readings can be large or run the other way; the % refers to the signal ratio)
Procedure, shortened: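 Reporter cells (ER-alpha-bla, HEK293 background) are conditioned overnight in stripped-serum medium (2% charcoal-stripped FBS). Compound and 17beta-estradiol exposure runs 18 hr at 37C, 5% CO2.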

[7] = target: Estrogen receptor (Homo sapiens) (UniProt P03372); assay: qHTS assay to identify small molecule agonists of the estrogen receptor alpha (ER-alpha) signaling pathway (AID 743075; calls by dose curve;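 also: HEK293 GripTite cells with ER-alpha and UAS-driven beta-lactamase reporter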; also: potency is read from the fitted curve at half-maximal effect)
[8] = qHTS assay to identify small molecule antagonists of the estrogen receptor alpha (ER-alpha) signaling pathway using the BG1 cell line (AID 743080; calls by dose curve;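 also: BG1 cells stimulated with 17beta-estradiol alongside compound; nearly all actives have a fitted effect of over 25% in size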)
Procedure, shortened: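 BG1Luc4E2, endogenous ER-alpha, 4xERE-luc; 5 d charcoal-stripped FBS, phenol red free; 24 h plating; cpd + 17beta-estradiol 21.5 h, 37 C/5% CO2; CellTiter-Fluor viability 30 min, then ONE-Glo luciferase 30 min RT.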

[9] = target: Estrogen receptor (Homo sapiens) (UniProt P03372); assay: qHTS assay to identify small molecule agonists of the estrogen receptor alpha (ER-alpha) signaling pathway using the BG1 cell line (AID 743079); settings: BG1Luc4E2 cells, ERE-luciferase agonist, 22 h; also: nearly all actives have a fitted effect of over 20% in size; also: potency is read from the fitted curve at half-maximal effect
% is scaled to controls: 0 for no effect and ±100 for the full control effect.

Aromatase (Homo sapiens), sequence (P11511 whole entry, looked up): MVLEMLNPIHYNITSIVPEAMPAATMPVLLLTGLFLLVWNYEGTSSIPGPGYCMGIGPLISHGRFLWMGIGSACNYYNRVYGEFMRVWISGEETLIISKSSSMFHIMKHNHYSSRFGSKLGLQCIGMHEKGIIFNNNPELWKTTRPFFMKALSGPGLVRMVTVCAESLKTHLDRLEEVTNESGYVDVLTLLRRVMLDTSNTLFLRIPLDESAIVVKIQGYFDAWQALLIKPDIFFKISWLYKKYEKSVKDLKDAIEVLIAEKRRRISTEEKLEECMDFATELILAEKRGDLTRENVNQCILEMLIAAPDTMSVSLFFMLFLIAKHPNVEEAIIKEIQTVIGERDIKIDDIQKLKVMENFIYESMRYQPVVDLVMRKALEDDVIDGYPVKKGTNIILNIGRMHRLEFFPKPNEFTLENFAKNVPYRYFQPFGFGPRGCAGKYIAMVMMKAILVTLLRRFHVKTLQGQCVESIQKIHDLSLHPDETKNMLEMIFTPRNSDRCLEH
Estrogen receptor (Homo sapiens), sequence (P03372 whole entry, looked up): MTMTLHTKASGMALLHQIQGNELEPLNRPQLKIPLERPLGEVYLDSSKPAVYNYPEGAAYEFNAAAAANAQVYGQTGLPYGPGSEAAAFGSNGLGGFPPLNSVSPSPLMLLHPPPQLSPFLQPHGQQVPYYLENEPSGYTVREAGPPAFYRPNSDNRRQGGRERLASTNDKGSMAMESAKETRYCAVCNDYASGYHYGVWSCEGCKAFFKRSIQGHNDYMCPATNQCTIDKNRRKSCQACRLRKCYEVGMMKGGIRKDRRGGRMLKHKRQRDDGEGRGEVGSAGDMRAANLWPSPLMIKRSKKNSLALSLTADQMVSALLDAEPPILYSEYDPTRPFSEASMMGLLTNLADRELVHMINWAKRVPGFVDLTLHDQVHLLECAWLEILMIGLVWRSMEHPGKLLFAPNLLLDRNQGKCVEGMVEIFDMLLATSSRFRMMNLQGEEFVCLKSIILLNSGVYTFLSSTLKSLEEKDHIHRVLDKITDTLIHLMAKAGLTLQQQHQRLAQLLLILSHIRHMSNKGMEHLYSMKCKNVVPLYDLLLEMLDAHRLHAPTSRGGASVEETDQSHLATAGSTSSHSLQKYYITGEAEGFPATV

CC(C)c1ccc(O)cc1
inactive: Potency [1] | Potency [2] | Potency [3] | Potency [4] | Potency [5]

C#CCOC(=O)/C=C(C)/C=C/CC(C)CCCC(C)C (stereo not given)
inactive: Potency [6] | Potency [2] | Potency [7] | Potency [8] | Potency [3] | Potency [4] | Potency [5]

C#CC(C)(C)O
inactive: Potency [1] | Potency [3] | Potency [4] | Potency [5]

CN(CCO)CCO
inactive: Potency [1] | Potency [2] | Potency [7] | activation ([9]; at 95 µM (top of the series)) -2.37% | Potency [8] | Potency [3] | Potency [4] | Potency [5]

CCOc1cc(OP(=S)(OC)OC)nc(CC)n1
inactive: Potency [6] | Potency [2] | Potency [7] | activation ([9]; at 70.3 µM (top of the series)) -2.44% | Potency [8] | Potency [3] | Potency [4] | Potency [5]

C=C(Cl)CSC(=S)N(CC)CC
inactive: Potency [1] | Potency [2] | Potency [3]
active: Potency [4] 26.6 µM | Potency [5] 18.8 µM

CCC(=O)OC1(c2ccccc2)CCN(C)CC1
inactive: Potency [1] | Potency [2] | Potency [3] | Potency [4] | Potency [5]

O=S1(=O)OCCO1
inactive: Potency [1] | Potency [2] | Potency [3] | Potency [4] | Potency [5]

CC(C)[C@]12CC(=O)[C@H](C)[C@H]1C2
inactive: Potency [1] | Potency [2] | Potency [3] | Potency [4] | Potency [5]

CN1C(=O)COc2c(C(=O)NC3CN4CCC3CC4)cc(Cl)cc21 (stereo not given)
inactive: Potency [1] | Potency [2] | Potency [7] | activation ([9]; at 70.3 µM (top of the series)) 18.3% | Potency [8] | Potency [4] | Potency [5]

O=C(Cl)C(Cl)Cl
inactive: Potency [1] | Potency [2] | Potency [7] | activation ([9]; at 70.3 µM (top of the series)) 0.358% | Potency [8] | Potency [3] | Potency [4] | Potency [5]

COc1ccc(CN2CCNCC2)c(OC)c1OC
inactive: Potency [1] | Potency [2] | Potency [7] | activation ([9]; at 32.5 µM (top of the series)) 3.39% | Potency [8] | Potency [3] | Potency [4] | Potency [5]

COc1ccc2c(C(=O)c3ccc(Cl)cc3)c(C)n(CC(=O)O)c2c1
inactive: Potency [1] | Potency [2] | Potency [3] | Potency [4] | Potency [5]

CCN[C@@H](C)Cc1cccc(C(F)(F)F)c1
inactive: Potency [1] | Potency [2] | Potency [7] | activation ([9]; at 70.3 µM (top of the series)) -18% | Potency [8] | Potency [3] | Potency [4] | Potency [5]

CC(C)(C)NC[C@H](O)c1ccc(O)cc1Cl
inactive: Potency [1] | Potency [2] | Potency [3] | Potency [4] | Potency [5]

CC(C)N(Cc1ccccc1)C(=O)C(C)(C)C
inactive: Potency [1] | Potency [2] | Potency [3] | Potency [4] | Potency [5]

CCC(C)(C#N)N=NC(C)(C#N)CC (stereo not given)
inactive: Potency [1] | Potency [2] | Potency [7] | activation ([9]; at 70.3 µM (top of the series)) -7.9% | Potency [8] | Potency [3] | Potency [4] | Potency [5]

CC(C)(O)C(Cl)(Cl)Cl
inactive: Potency [6] | Potency [7] | activation ([9]; at 70.3 µM (top of the series)) 7.26% | Potency [8] | Potency [4] | Potency [5]

CC[C@H](O)C(C[C@H](C)N(C)C)(c1ccccc1)c1ccccc1
inactive: Potency [2] | Potency [7] | activation ([9]; at 95 µM (top of the series)) -12.1% | Potency [8] | Potency [3] | Potency [4] | Potency [5]

c1ccc2c(c1)CCNC2
inactive: Potency [2] | Potency [3] | Potency [4] | Potency [5]

NNCc1ccccc1
active: Potency [9] 62.3 µM
inactive: Potency [2] | Potency [7] | Potency [3] | Potency [4] | Potency [5]

O=CCCl
inactive: Potency [1] | Potency [2] | Potency [7] | activation ([9]; at 70.3 µM (top of the series)) 14.1% | Potency [8] | Potency [3] | Potency [4] | Potency [5]

C[C@]12C=CC(=O)C=C1CC[C@@H]1[C@@H]2CC[C@@]2(C)[C@H]1CC[C@]2(C)O
inactive: Potency [1] | Potency [2] | Potency [8] | Potency [3] | Potency [4] | Potency [5]
active: Potency [7] 0.425 µM [inconclusive] | Potency [9] 0.15 µM

CCOC(=O)N(C)N=O
inactive: Potency [1] | Potency [2] | Potency [3] | Potency [4] | Potency [5]
